# Laboratory results reported in PubChem BioAssay AID504834 (National Center for Advancing Translational Sciences (NCATS), 2011).
# The whole screen tested about 320,000 compounds, of which about 22,000 (6.9%) were called active. Roughly 27% stayed inconclusive and do not appear here. Calls follow the shape of the dose curve; as a rule, active = well fitted inhibition curve with a large enough effect; inconclusive = small, poorly fitted or top-dose-only effect, or another doubt; inactive = no such curve, though single readings can be large or run the other way. The full list was thinned out, with actives kept by preference.
# Assay: Primary qHTS for delayed death inhibitors of the malarial parasite plastid, 96 hour incubation
# Conditions: P. falciparum luciferase reporter growth; series mostly up to 28.7 µM; activity change, negative = inhibition: at the top concentration
# Outline: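 96 h incubation, 37 C, 5% CO2, of luciferase-reporter P. falciparum-infected RBCs (2% hematocrit, 0.05% parasitemia final) with test compounds; endpoint luminescence.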
# % is scaled to controls: 0 for no effect and ±100 for the full control effect; potency is read from the fitted curve at half-maximal effect.
SMILES,"activity change, negative = inhibition",Potency
CCOC(=O)C1CCN(C(=O)Nc2cccc(OC)c2)CC1,8.91% (inactive),–
O=C(CCN1CCN(C/C=C/c2ccccc2)CC1)Nc1ccccc1Cl,-27.3% (inactive),–
Cn1c(NC(=O)c2ccccc2)nc2ccccc21,-49.6% (inactive),–
Cc1cccc(-c2noc(CCC(=O)NC3CCCC3)n2)c1,14.7% (inactive),–
CCN(c1ccccc1)S(=O)(=O)c1cc2c(cc1C)n(C)c(=O)c(=O)n2C,7.83% (inactive),–
O=C(c1ccc(OC2CCN(C/C=C/c3ccc(F)cc3)CC2)cc1)N1CCCCC1,27% (inactive),–
COc1ccc([C@H]2CC(=O)C=C(c3ccc(C)cc3)C2)cc1,-34.7% (inactive),–
CCC1S/C(=N/N=C/c2ccco2)NC1=O (stereo not drawn),3.41% (inactive),–
CCOC(=O)c1[nH]c2c(c1C)C(=O)CC(c1ccc(N(C)C)cc1)C2 (stereo not drawn),1.58% (inactive),–
Cc1ccc(Nc2nc(-c3sc(NC(=O)c4ccccc4)nc3C)cs2)cc1,–,13.1 µM (active)
COc1ccc(C(=O)Nc2cc(C)c(NC(=O)c3ccccc3OC)cn2)cc1,-9.94% (inactive),–
CCn1c(COc2ccccc2)nnc1SCC(=O)NCc1ccco1,51% (inactive),–
O=C(CSc1cccc[n+]1[O-])c1ccc(-c2ccccc2)cc1,–,8.28 µM (active)
Cc1ccc2nc(Nc3ccccc3)cc(C)c2c1,213% (inactive),–
COc1ccc(CNc2nc3c(c(=O)[nH]c(=O)n3C)n2Cc2ccccc2)cc1,12.3% (inactive),–
Cc1ccc(-n2c(C)cc(/C=C(\C#N)C(=O)NCC3CCCO3)c2C)cc1 (stereo not drawn),–,5.86 µM (active)
C=CCSc1ccc(S(=O)(=O)N2CCN(C)CC2)cn1,0.0245% (inactive),–
CC(=O)N(CCCN(C)C)c1nc2ccc(C)cc2s1,9.36% (inactive),–
COc1ccc(-c2cc(C(=O)N(C)CC(=O)Nc3ccccc3Cl)c3ccccc3n2)cc1OC,–,9.28 µM (active)
C[N+](C)(C)CCNC(=O)c1c(O)c2c([nH]c1=O)CCCC2,0% (inactive),–
Cc1ccc(S(=O)(=O)N(C)CC(=O)OCC(=O)N2CC(=O)Nc3ccccc32)cc1,17.3% (inactive),–
CC(=O)c1cc2c(cc1NC(=O)Cn1nc(-c3ccc(F)cc3)ccc1=O)OCO2,23.7% (inactive),–
CCOC(=O)CSc1nc2sc3c(c2c(=O)[nH]1)CC(C)(C)OC3,8.53% (inactive),–
COc1cccc(COC(=O)C2CCN(S(=O)(=O)c3cccs3)CC2)c1OC,8.27% (inactive),–
Cc1ccc(C(C)C)c(OCCSc2nc3ccccc3n2CC(=O)O)c1,–,13.1 µM (active)
CCOc1ccc(CCNC(=O)Nc2ccccc2)cc1OCC,5.2% (inactive),–
CC(C)(C)n1ncc2c(=O)n(Cc3c(Cl)cccc3Br)cnc21,-44.3% (inactive),–
CC(C(=O)NC1CCCCC1)N1C(=O)c2cccc3cccc1c23 (stereo not drawn),-27.6% (inactive),–
